# Only a selection was taken, and the strongest signals are over-represented in it overall.
# B1: Calsepa (Calystegia sepium), P93114 (protein)
# chain: MAVPMDTISGPWGNNGGNFWSFRPVNKINQIVISYGGGGNNPIALTFSSTKADGSKDTITVGGGGPDSITGTEMVNIGTDEYLTGISGTFGIYLDNNVLRSITFTTNLKAHGPYGQKVGTPFSSANVVGNEIVGFLGRSGYYVDAIGTYNRHK
# Columns and labels:
# Assay in all cases: glycan array binding signal (z-score within array); higher = stronger binding
# Settings in all cases: glycan notation: IUPAC condensed, linker removed
# [1] = target: Fuc(a1-2)Gal(b1-3)GlcNAc(b1-3)GalNAc
# In short: (§1)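 Negative Z-scores can be read as non-binding. The Z-score is calculated within each array and then averaged across arrays of one protein sequence at different concentrations or buffers and across linkers. Arrays, 3228 in all, were curated from the Consortium for Functional Glycomics database and kept only where the protein sequence was available.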
# [2] = target: Fuc(a1-2)Gal(b1-4)[Fuc(a1-3)]GlcNAc(b1-2)[Fuc(a1-2)Gal(b1-4)[Fuc(a1-3)]GlcNAc(b1-4)]Man(a1-3)[Fuc(a1-2)Gal(b1-4)[Fuc(a1-3)]GlcNAc(b1-2)Man(a1-6)]Man(b1-4)GlcNAc(b1-4)GlcNAc
# In short: as §1
# [3] = target: Fuc(a1-2)Gal6S(b1-3)GlcNAc6S
# In short: as §1
# [4] = target: Fuc(a1-2)[Gal(a1-3)]Gal(b1-4)GlcNAc
# In short: as §1
# [5] = target: Fuc(a1-3)[Gal(b1-4)]GlcNAc(b1-2)Man(a1-3)[Fuc(a1-3)[Gal(b1-4)]GlcNAc(b1-2)Man(a1-6)]Man(b1-4)GlcNAc(b1-4)GlcNAc
# In short: as §1
# [6] = target: Fuc(a1-3)[Gal(b1-4)]GlcNAc(b1-4)Gal(b1-4)[Fuc(a1-3)]GlcNAc
# In short: as §1
# [7] = target: Fuc(a1-3)[GalNAc3S(b1-4)]GlcNAc
# In short: as §1
# [8] = target: Fuc(a1-4)GlcNAc
# In short: as §1
# [9] = target: Gal(a1-3)Gal(b1-3)GlcNAc(b1-6)GalNAc
# In short: as §1
# [10] = target: Gal(a1-4)Gal(b1-4)GlcNAc(b1-2)Man(a1-3)[Gal(a1-4)Gal(b1-4)GlcNAc(b1-2)Man(a1-6)]Man(b1-4)GlcNAc(b1-4)GlcNAc
# In short: as §1
# [11] = target: Gal(b1-3)Gal(b1-4)GlcNAc(b1-2)Man(a1-3)[Gal(b1-3)Gal(b1-4)GlcNAc(b1-2)Man(a1-6)]Man(b1-4)GlcNAc(b1-4)GlcNAc
# In short: as §1
# [12] = target: Gal(b1-3)GalNAc(b1-4)[Neu5Ac(a2-3)]Gal(b1-4)Glc
# In short: as §1
# [13] = target: Gal(b1-3)GlcNAc(b1-2)Man(a1-3)[GlcNAc(b1-4)][Gal(b1-3)GlcNAc(b1-2)Man(a1-6)]Man(b1-4)GlcNAc(b1-4)GlcNAc
# In short: as §1
# [14] = target: Gal(b1-3)[Fuc(a1-4)]GlcNAc
# In short: as §1
# [15] = target: Gal(b1-3)[Fuc(a1-4)]GlcNAc(b1-3)Gal(b1-4)GlcNAc
# In short: as §1
# [16] = target: Gal(b1-3)[Fuc(a1-4)]GlcNAc(b1-3)Gal(b1-4)[Fuc(a1-3)]GlcNAc
# In short: as §1
# [17] = target: Gal(b1-3)[Neu5Ac(a2-6)]GlcNAc(b1-6)Gal(b1-4)Glc
# In short: as §1
# [18] = target: Gal(b1-4)GlcNAc(b1-2)Man(a1-3)[Gal(b1-4)GlcNAc(b1-2)][GlcNAc(b1-4)]Man(b1-4)GlcNAc(b1-4)GlcNAc
# In short: as §1
# [19] = target: Gal(b1-4)GlcNAc(b1-2)[Gal(b1-4)GlcNAc(b1-4)]Man(a1-3)[Gal(b1-4)GlcNAc(b1-2)Man(a1-6)]Man(b1-4)GlcNAc(b1-4)GlcNAc
# In short: as §1
# [20] = target: Gal(b1-4)GlcNAc(b1-2)[Gal(b1-4)GlcNAc(b1-6)]Man(a1-6)[GlcNAc(b1-4)][Gal(b1-4)GlcNAc(b1-2)Man(a1-3)]Man(b1-4)GlcNAc(b1-4)GlcNAc
# In short: as §1
# [21] = target: Gal(b1-4)GlcNAc(b1-6)Gal(b1-4)GlcNAc
# In short: as §1
# [22] = target: Gal(b1-4)GlcNAc(b1-6)[Gal(b1-3)]GalNAc
# In short: as §1
# [23] = target: Gal(b1-4)GlcNAc6P
# In short: as §1
# [24] = target: Gal6S(b1-4)Glc6S
# In short: as §1
# [25] = target: GlcA(b1-3)Gal
# In short: as §1
# [26] = target: GlcNAc(b1-2)Man(a1-3)[GlcNAc(b1-4)][GlcNAc(b1-2)Man(a1-6)]Man(b1-4)GlcNAc(b1-4)GlcNAc
# In short: as §1
# [27] = target: GlcNAc(b1-2)[GlcNAc(b1-6)]Man(a1-6)[GlcNAc(b1-2)Man(a1-3)][GlcNAc(b1-4)]Man(b1-4)GlcNAc(b1-4)GlcNAc
# In short: as §1
# [28] = target: GlcNAc(b1-3)[GlcNAc(b1-4)][GlcNAc(b1-6)]GlcNAc
# In short: as §1
# [29] = target: GlcNAc3Prop(b1-4)GlcNAc
# In short: as §1
# [30] = target: Man(a1-2)Man(a1-3)Man
# In short: as §1
# [31] = target: Man(a1-2)Man(a1-3)[Man(a1-2)Man(a1-6)]Man
# In short: as §1
# [32] = target: Man(a1-2)Man(a1-3)[Man(a1-6)]Man(a1-6)[Man(a1-2)Man(a1-3)]Man(b1-4)GlcNAc(b1-4)GlcNAc
# In short: as §1
# [33] = target: Neu5Ac(a2-3)Gal(b1-4)GlcNAc(b1-2)Man
# In short: as §1
# [34] = target: Neu5Ac(a2-3)Gal(b1-4)GlcNAc(b1-3)[Neu5Ac(a2-3)Gal(b1-4)GlcNAc(b1-6)]GalNAc
# In short: as §1
# [35] = target: Neu5Ac(a2-6)Gal(b1-4)GlcNAc(b1-2)Man(a1-3)Man(b1-4)GlcNAc(b1-4)GlcNAc
# In short: as §1
# [36] = target: Neu5Ac(a2-6)Gal(b1-4)GlcNAc(b1-2)Man(a1-3)[GlcNAc(b1-2)Man(a1-6)]Man(b1-4)GlcNAc(b1-4)GlcNAc
# In short: as §1
# [37] = target: Neu5Ac(a2-6)Gal(b1-4)GlcNAc(b1-2)Man(a1-3)[Man(a1-6)]Man(b1-4)GlcNAc(b1-4)GlcNAc
# In short: as §1
# [38] = target: Neu5Ac(a2-6)Gal(b1-4)GlcNAc(b1-2)Man(a1-3)[Neu5Ac(a2-6)Gal(b1-4)GlcNAc(b1-2)Man(a1-6)]Man(b1-4)GlcNAc(b1-4)GlcNAc
# In short: as §1
# [39] = target: Neu5Ac(a2-6)Gal(b1-4)GlcNAc(b1-2)Man(a1-3)[Neu5Ac(a2-6)Gal(b1-4)GlcNAc(b1-2)Man(a1-6)]Man(b1-4)GlcNAc(b1-4)[Fuc(a1-6)]GlcNAc
# In short: as §1
# [40] = target: Neu5Ac(a2-6)Gal(b1-4)GlcNAc(b1-2)Man(a1-6)[Gal(b1-4)GlcNAc(b1-2)Man(a1-3)]Man(b1-4)GlcNAc(b1-4)GlcNAc
# In short: as §1
# [41] = target: Neu5Ac(a2-6)Gal(b1-4)GlcNAc(b1-3)[Neu5Ac(a2-6)Gal(b1-4)GlcNAc(b1-6)]GalNAc
# In short: as §1
# [42] = target: Neu5Gc(a2-6)Gal(b1-4)GlcNAc
# In short: as §1
binder,measurement,setting,value
B1,glycan array binding signal (z-score),[1],-0.268
same,glycan array binding signal (z-score),[2],-0.257
same,glycan array binding signal (z-score),[3],-0.26
same,glycan array binding signal (z-score),[4],-0.249
same,glycan array binding signal (z-score),[5],-0.082
same,glycan array binding signal (z-score),[6],-0.253
same,glycan array binding signal (z-score),[7],-0.265
same,glycan array binding signal (z-score),[8],-0.244
same,glycan array binding signal (z-score),[9],-0.269
same,glycan array binding signal (z-score),[10],3.47
same,glycan array binding signal (z-score),[11],3.79
same,glycan array binding signal (z-score),[12],-0.253
same,glycan array binding signal (z-score),[13],4.21
same,glycan array binding signal (z-score),[14],-0.25
same,glycan array binding signal (z-score),[15],-0.252
same,glycan array binding signal (z-score),[16],-0.253
same,glycan array binding signal (z-score),[17],-0.248
same,glycan array binding signal (z-score),[18],5.25
same,glycan array binding signal (z-score),[19],-0.045
same,glycan array binding signal (z-score),[20],3.71
same,glycan array binding signal (z-score),[21],-0.251
same,glycan array binding signal (z-score),[22],-0.249
same,glycan array binding signal (z-score),[23],-0.27
same,glycan array binding signal (z-score),[24],-0.237
same,glycan array binding signal (z-score),[25],-0.244
same,glycan array binding signal (z-score),[26],5
same,glycan array binding signal (z-score),[27],5.82
same,glycan array binding signal (z-score),[28],-0.241
same,glycan array binding signal (z-score),[29],-0.246
same,glycan array binding signal (z-score),[30],-0.248
same,glycan array binding signal (z-score),[31],-0.251
same,glycan array binding signal (z-score),[32],-0.239
same,glycan array binding signal (z-score),[33],-0.255
same,glycan array binding signal (z-score),[34],-0.273
same,glycan array binding signal (z-score),[35],6.79
same,glycan array binding signal (z-score),[36],3.81
same,glycan array binding signal (z-score),[37],3.86
same,glycan array binding signal (z-score),[38],4.29
same,glycan array binding signal (z-score),[39],0.514
same,glycan array binding signal (z-score),[40],4.01
same,glycan array binding signal (z-score),[41],-0.274
same,glycan array binding signal (z-score),[42],-0.247

# Source: the supplement of paper PMC8728848
